Experimental data as given in PubChem BioAssay AID1159580 (chemical genetic matrix, 2015).
Several values for one entry are separate records, joined by “and”; a condition that tells them apart may be missing. Identical values can stand only once. The whole screen tested about 5,500 compounds, of which about 2,000 (36%) were called active. About 18% were inconclusive and are not listed. Cut-off read from the data, not from the text of the source: active = normalized growth mostly below about 0.91 (no sharp cut-off); inconclusive = no clear call, values can overlap the other calls; inactive = mostly above about 0.92. Some of the results follow.

Assay: chemical genetic growth profiling, strain panel (AID 1159580);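 note: tested at 20 µM; growth read once vehicle control cultures reached saturation at 30 °C; 1 = growth at the plate median or of vehicle wells; lower values mean less growth of the strain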
Settings: S. cerevisiae deletion strains, growth OD

Measured: normalized growth

CCC1(C)CC(=O)NC1=O (stereo not given)
inactive: locus YAL013W, strain DEP1, stronger effect = lower value 1.01 and 1.05 | locus YAL021C, strain ccr4, stronger effect = lower value 0.987 | locus YAL026C, strain drs2, stronger effect = lower value 0.986 | locus YAL030W, strain snc1, stronger effect = lower value 0.954 | locus YAL040C, strain CLN3, stronger effect = lower value 0.994 | locus YBL061C, strain skt5, stronger effect = lower value 0.993 | locus YBR009C, strain hhf1, stronger effect = lower value 0.97 | locus YBR021W, strain FUR4, stronger effect = lower value 1.01 | locus YBR023C, strain chs3, stronger effect = lower value 0.958 | locus YBR171W, strain sec66, stronger effect = lower value 0.983 | locus YBR229C, strain ROT2, stronger effect = lower value 1.01 | locus YBR231C, strain swc5, stronger effect = lower value 0.991 | locus YBR279W, strain paf1, stronger effect = lower value 0.973 | locus YCL011C, strain gbp2, stronger effect = lower value 0.992 | locus YCL016C, strain dcc1, stronger effect = lower value 0.986 | locus YCL029C, strain bik1, stronger effect = lower value 1.02 | locus YCL061C, strain MRC1 (second series), stronger effect = lower value 1.01 | locus YCL069W, strain vba3, stronger effect = lower value 0.977 | locus YCR088W, strain abp1, stronger effect = lower value 0.974 | locus YDL005C, strain med2, stronger effect = lower value 0.974 | locus YDL035C, strain GPR1, stronger effect = lower value 0.999 | locus YDL040C, strain nat1, stronger effect = lower value 0.995 | locus YDL074C, strain BRE1, stronger effect = lower value 0.977 | locus YDL101C, strain DUN1, stronger effect = lower value 1.01 | locus YDL134C, strain PPH21, stronger effect = lower value 1.02 | locus YDL185W, strain tfp1, stronger effect = lower value 1.02 | locus YDL192W, strain arf1, stronger effect = lower value 1.02 | locus YDR001C, strain nth1, stronger effect = lower value 0.964 | locus YDR069C, strain doa4, stronger effect = lower value 0.991 | locus YDR101C, strain arx1, stronger effect = lower value 1.04 | locus YDR137W, strain rgp1, stronger effect = lower value 0.979 | locus YDR150W, strain NUM1, stronger effect = lower value 1.01 | locus YDR159W, strain sac3, stronger effect = lower value 0.986 | locus YDR162C, strain NBP2, stronger effect = lower value 1.02 | locus YDR195W, strain ref2 0.953 | locus YDR297W, strain sur2, stronger effect = lower value 0.981 | locus YDR318W, strain mcm21, stronger effect = lower value 1.01 | locus YDR334W, strain swr1, stronger effect = lower value 0.952 | locus YDR335W, strain msn5, stronger effect = lower value 0.969 | locus YDR363W, strain ESC2, stronger effect = lower value 1.02 | locus YDR388W, stronger effect = lower value 1.02 | locus YDR392W, strain spt3, stronger effect = lower value 0.962 | locus YDR502C, strain sam2, stronger effect = lower value 1.01 | locus YEL003W, strain gim4, stronger effect = lower value 0.978 | locus YEL037C, strain rad23, stronger effect = lower value 0.975 | locus YEL061C, strain CIN8 (second series), stronger effect = lower value 0.982 | locus YEL061C, strain CIN8, stronger effect = lower value 1.01 | locus YER002W, strain NOP16, stronger effect = lower value 1.01 | locus YER015W, strain faa2, stronger effect = lower value 0.96 | locus YER016W, strain bim1, stronger effect = lower value 0.981 | locus YER110C, stronger effect = lower value 1.02 | locus YER111C, strain swi4, stronger effect = lower value 0.983 | locus YER155C, strain BEM2 (second series), stronger effect = lower value 0.973 | locus YER155C, strain BEM2, stronger effect = lower value 0.999 | locus YER167W, strain BCK2, stronger effect = lower value 1.01 | locus YFR010W, strain ubp6, stronger effect = lower value 0.974 | locus YGL078C, strain dbp3, stronger effect = lower value 1.01 | locus YGL086W, strain mad1, stronger effect = lower value 1.01 | locus YGL167C, strain pmr1, stronger effect = lower value 0.982 | locus YGL173C, strain kem1, stronger effect = lower value 0.98 | locus YGL227W, strain vid30, stronger effect = lower value 0.985 | locus YGL240W, strain doc1, stronger effect = lower value 0.971 | locus YGL248W, strain PDE1, stronger effect = lower value 1 | locus YGL253W, strain hxk2, stronger effect = lower value 0.981 | locus YGR078C, strain PAC10, stronger effect = lower value 1 and 0.997 | locus YGR135W, strain pre9, stronger effect = lower value 1.02 | locus YGR229C, strain SMI1, stronger effect = lower value 1.01 and 1.03 | locus YGR252W, strain gcn5, stronger effect = lower value 0.98 | locus YHR013C, strain ard1, stronger effect = lower value 0.94 | locus YHR027C, strain rpn1, stronger effect = lower value 0.978 | locus YHR030C, strain SLT2, stronger effect = lower value 1.01 and 0.972 | locus YHR079C, strain IRE1 (second series), stronger effect = lower value 1.02 | locus YHR079C, strain IRE1, stronger effect = lower value 0.978 | locus YHR094C, strain hxt1, stronger effect = lower value 1.02 | locus YHR129C, strain ARP1, stronger effect = lower value 1 | locus YHR142W, strain chs7, stronger effect = lower value 0.967 | locus YHR200W, strain rpn10, stronger effect = lower value 1.02 | locus YIL066C, strain RNR3, stronger effect = lower value 1.01 | locus YIL073C, strain SPO22, stronger effect = lower value 1.06 | locus YIL125W, strain kgd1, stronger effect = lower value 1.01 | locus YIR030C, strain dcg1, stronger effect = lower value 1.02 | locus YJL092W, strain hpr5, stronger effect = lower value 0.974 | locus YJL095W, strain BCK1 (second series), stronger effect = lower value 0.982 | locus YJL095W, strain BCK1, stronger effect = lower value 0.989 and 0.973 | locus YJL115W, strain asf1, stronger effect = lower value 0.959 | locus YJL129C, strain trk1, stronger effect = lower value 0.943 | locus YJL134W, strain LCB3, stronger effect = lower value 1.01 | locus YJL154C, strain vps35, stronger effect = lower value 0.971 | locus YJL164C, strain tpk1, stronger effect = lower value 0.974 | locus YJL166W, strain qcr8, stronger effect = lower value 0.974 | locus YJL168C, strain set2, stronger effect = lower value 1.01 | locus YJL187C, strain SWE1 (second series), stronger effect = lower value 1.01 | locus YJL187C, strain SWE1, stronger effect = lower value 0.98 | locus YJR043C, strain POL32, stronger effect = lower value 1.02 | locus YJR066W, strain TOR1, stronger effect = lower value 0.95
